# sEH inhibitor: blocks human soluble epoxide hydrolase activity; P34913; recombinant human sEH enzymatic activity assay; inhibition, % at 2 µM; hit rate 0.34% among 91,000; in the data active = inhibition above about 80%
# Target sequence (P34913 whole entry, looked up): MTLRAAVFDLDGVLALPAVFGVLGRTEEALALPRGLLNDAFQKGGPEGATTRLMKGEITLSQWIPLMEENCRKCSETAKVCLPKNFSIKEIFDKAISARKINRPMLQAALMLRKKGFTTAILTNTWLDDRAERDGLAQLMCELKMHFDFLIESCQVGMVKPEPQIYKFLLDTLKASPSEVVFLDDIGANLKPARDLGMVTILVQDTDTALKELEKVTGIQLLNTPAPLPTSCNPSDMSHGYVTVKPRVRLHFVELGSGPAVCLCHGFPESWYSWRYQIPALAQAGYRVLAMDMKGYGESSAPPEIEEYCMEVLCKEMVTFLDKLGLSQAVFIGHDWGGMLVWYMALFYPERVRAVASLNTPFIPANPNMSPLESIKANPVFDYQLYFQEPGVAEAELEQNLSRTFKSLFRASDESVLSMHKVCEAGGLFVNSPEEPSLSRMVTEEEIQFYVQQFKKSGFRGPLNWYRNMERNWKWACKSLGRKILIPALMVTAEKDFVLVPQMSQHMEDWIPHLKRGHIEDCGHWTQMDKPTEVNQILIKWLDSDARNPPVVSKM
# sEH activator: activators of human soluble epoxide hydrolase | AID 717 | hit rate 0.04% among 91,000 | P34913 | purified human sEH enzymatic activity, activator screen | activation, % at 2 µM; in the data active = activation above about 37%
# PostGolgi yeast: growth inhibition of a yeast mutant, post-Golgi transport screen; post-Golgi transport phenotypic cell assay; inhibition, % at 10 µM; AID 739; hit rate 0.9% among 98,000;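 also: yeast cells grown in 1536-well plates; yeast grown about 18 h at 30C before absorbance read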
# Cav32 inh: human Cav3.2 channel inhibition, primary screen; O95180; Cav3.2-expressing cells, Fluo-4 calcium fluorescence FDSS; active compounds read low; B-score at 10 µM; hit rate 4% among 100,000;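 active = single-dose well whose peak fluorescence ratio is a statistical outlier from its plate by either plate-standardised score or position-corrected B-score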
# PostGolgi ctrl: yeast control strain growth, post-Golgi counter-screen; efflux-deficient yeast background strain, growth absorbance A615, 16 h; inhibition, % at 10 µM; hit rate 5% among 98,000
# Active calls of the source: *; . = not tested or not shown. This is a sample that favours compounds with a hit; in the whole collection about 7.8% have one here. Rule as the data show it, unless noted: active = inhibition above about 30%; inactive = the rest.
SMILES,sEH inhibitor,sEH activator,PostGolgi yeast,Cav32 inh,PostGolgi ctrl
Cc1ccc(CNC(=O)C2CC(c3cccc([N+](=O)[O-])c3)=NO2)o1 (stereo not given),18,-17,-5,-0.072,3
CCCCN(CCCNC(=O)C1CCN(S(=O)(=O)N2CCOCC2)CC1)c1ccccc1,.,.,1,-2.1,6
O=c1c2c3c(sc2n2c(=S)[nH]nc2n1Cc1ccccc1)CN(Cc1ccccc1)CC3,-1,5,.,.,.
N#Cc1c(N2CCN(C(=O)c3ccco3)CC2)nc(-c2ccccc2)c2c1CCCC2,-6,5,52*,-3.2,23
O=C(c1ccc(COc2ccccc2Br)o1)N1CCN(c2ccccn2)CC1,-3,5,-3,-3.2,35*
CCOC(=O)N1CCC(Nc2c(NCCCN(C)Cc3ccccc3)c(=O)c2=O)CC1,.,.,-2,-0.4,11
COc1cccc(C(=O)Nc2ccc(Cl)c(C(F)(F)F)c2)c1,58,-56,1,-5.1*,22
Cc1ncc(CC(=O)n2cc(C(=O)c3cc(F)ccc3O)cn2)s1,-3,6,0,-3.4*,1
OCCNc1nc(-c2cccnc2)nc2ccccc12,-4,1,1,-0.66,13
CCCCn1c(SCC(=O)Nc2nc(C)cs2)nnc1-c1cccnc1,-20,20,-5,0.63,39*
O=C(Nc1sc2c(c1C(=O)c1ccc(Cl)cc1)CCCC2)c1cccnc1,-2,4,8,-0.56,40*
C[C@H]1CC[C@@]2(O[C@H](CCO)C[C@H](O)[C@H]2O)O1,.,.,.,0.24,.
CCCn1c(SCC(N)=O)nc2c(c1=O)C1(CCCC1)Cc1ccccc1-2,-4,7,3,.,44*
O=C(CC1(O)C(=O)Nc2ccccc21)c1ccccc1 (stereo not given),.,.,0,0.042,0
Cc1cccc(NC(=O)C2CCCN2C(=O)OCC(C)C)c1 (stereo not given),-9,9,-4,-0.025,6
COc1ccccc1-c1cc(C(F)(F)F)nc(S(C)(=O)=O)n1,2,-4,46*,.,86*
CCc1ccc(-c2cc(C(=O)Nn3cnnc3)c3ccccc3n2)cc1,-4,7,-10,0.66,7
O=C(O)c1cc(C2CC2)nc2ccccc12,.,.,.,-2.1,.
CN(CCOc1ccccc1)S(=O)(=O)c1ccc2oc3ccccc3c2c1,-10,7,-2,-5.4*,18
COc1cc(OC)cc(C(=O)NCCn2ccc3ccccc32)c1,-5,4,8,-0.02,-13
Cc1cc(NC(=O)CCC(=O)N(CC2CCCO2)C(C(=O)NC2CCCC2)c2ccccc2C)no1 (stereo not given),0,1,.,0.1,.
Fc1ccc2c(c1)C(c1ccc(N3CCOCC3)cc1)=NNC(c1cccs1)=N2,0,2,-5,-1.9,36*
CCOc1ccccc1-c1cc(-c2ccc(OC)cc2)nc2c1c(=O)n(C)c(=O)n2C,.,.,.,-1.9,.
CC(NC(=O)c1ccc(F)cc1)c1ccc2c(c1)CCCC2 (stereo not given),7,-3,11,-8.5*,11
COc1ccc(C2/C=C\CN(Cc3ccc(N(C)C)cc3)CC(=O)N2Cc2ccc(F)cc2)cc1 (stereo not given),.,.,.,-0.35,.
SMILES,sEH inhibitor,sEH activator,PostGolgi yeast,Cav32 inh,PostGolgi ctrl
COc1ccc(OC)c(S(=O)(=O)n2cnc3cc(C)c(C)cc32)c1,-1,1,5,0.2,30*
Cc1cccc(C)c1NC(=O)c1c(C)nn(-c2ccccc2)c1Cl,-8,5,10,3.3,6
Cc1[nH]c2ccccc2c1SCC(=O)N1CCN(c2ccccc2)CC1,-1,3,-1,-3.2,15
CCOC(=O)c1sc(-c2ccccc2)cc1NC(=O)CSc1nnnn1C,20,-20,9,-0.36,74*
CCCCOc1ccc(CNC(=O)NS(=O)(=O)c2ccc(OCC)cc2)cc1,-8,6,-2,-7.4*,-7
COc1ccccc1NC(=O)CC1COc2ccccc2O1 (stereo not given),5,-3,4,-0.45,9
c1ccc(-c2cc3c(ccc4nonc43)nn2)cc1,-10,8,-1,0.1,10
Cc1sc2nc(C)n(/N=C/c3ccccc3)c(=O)c2c1C,-42,38*,14,-0.25,2
CCC1CCCCN1S(=O)(=O)c1ccc2c(c1)CCN2C(=O)C1CCC1 (stereo not given),.,.,1,-1.4,68*
COc1ccc(OCCCC(=O)N2CCCc3ccccc32)cc1,-10,11,-6,-1.1,34*
Oc1ccc(Br)cc1/C=N/N1CCN(Cc2ccccc2)CC1,-8,6,-2,-1.4,21
CC(C)Cc1cc(C(=O)N2N=C(C(F)F)CC2(O)C(F)F)c2ccccc2n1 (stereo not given),2,3,.,-7*,.
CCOC(=O)C(=O)Nc1nnc(CCc2ccccc2)s1,6,-4,.,0.65,.
O=C(NCC1CCCO1)C(c1ccc(F)cc1)N(Cc1ccc(F)cc1)C(=O)Cn1nnc(-c2cccs2)n1 (stereo not given),11,-6,.,-1.6,.
CCN(CC)S(=O)(=O)c1ccc(C(=O)NCCSc2c[nH]c3ccccc23)cc1,.,.,.,-4.6*,.
CC(Oc1ccccc1)C(=O)N1CCC2(CC1)Oc1ccc(F)cc1C(=O)C21CC(c2ccccc2)=NO1 (stereo not given),.,.,.,-4*,.
Cc1cc(C)nc(N2CCCC(C(=O)Nc3cc(F)ccc3C)C2)n1 (stereo not given),8,-10,3,.,30*
Cc1occc1C(=O)NC1CCCc2ccccc21 (stereo not given),-9,5,-2,0.32,2
Cc1cc(/C=N/n2cnnc2)c(C)n1-c1ccc(OCc2ccc(F)cc2)cc1,-2,2,-1,.,61*
CCCCOc1ccc(S(=O)(=O)NC(=O)NCc2ccc(OCCC)cc2)cc1,1,2,.,-3.5*,.
COCCNC(=O)c1c(N)n(-c2ccccc2)c2nc3ccccc3nc12,-12,12,4,-0.31,7
COc1ccnc(Oc2ccccc2)c1C(=O)N/C=N/OCc1ccc(F)cc1Cl,-16,13,-11,-2.9,8
CC(C)CC(CO)N1CCN(C(=O)c2ccc(Cl)cc2)CCC1=O (stereo not given),.,.,.,-0.13,.
Cc1cccc(N2CCN(C(=O)c3ccc4nc(-c5ccco5)c(-c5ccco5)nc4c3)CC2C)c1 (stereo not given),12,-9,2,-6.5*,6
COc1ccc(NC(=O)/C(Cl)=C(/Cl)S(=O)(=O)Cc2ccc(C)cc2)cn1,-14,11,97*,0.46,84*
C=C(C)COc1ccc(-c2[nH]ncc2Oc2ccccc2OCC)c(O)c1,-5,6,49*,-0.46,19
CCOc1ccc(CC(=O)NNC(=S)Nc2ccccc2)cc1Br,-5,4,5,-7.4*,-5
Cc1ncc(CSc2nnnn2-c2ccccc2)c(N)n1,2,0,-3,1.4,32*
N#Cc1ccccc1Sc1ccccc1C(=O)Nc1ccccc1,8,-9,6,.,17
CCN(CC)S(=O)(=O)c1ccc2oc(C(=O)NCc3ccc(C)cc3)c(C)c2c1,5,-3,-7,-3.4,23
